“And” between values parts separate entries of the source, which are not always exact repeats. Equal entries are not always repeated. Compounds without any hit were thinned out: in the full panel of roughly 83,000, 20% have a hit.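 A percent growth of 40 corresponds to 60% growth inhibition; 0 means no net growth; -100 means all cells died. Active threshold: below 10.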 The source made the active and inactive calls.

Consider 39 compounds from PubChem BioAssay (NCI).

The first assay has as its system CAKI-1 renal. As to the kind of experiment: NCI-60 one-dose screen, 48 h (100 = growth as untreated, 0 = no growth, -100 = all killed). Conditions: 10 µM unless noted.
`O=C(O)C1(C(=O)O)CCC1.[NH2-].[NH2-].[Pt+2]`: the growth is 88% (inactive) and 81.1% (inactive).

`CCNC(=O)Nc1ccc(-c2nc3c(c(N4CCOC[C@@H]4C)n2)CCN(C2COC2)C3)cc1`: the growth is 67.1% (inactive) and 0.578% (active).

`O=C1C2=C(C(=O)c3ccccc31)C(O)(S(=O)(=O)O)C(O)(S(=O)(=O)O)C1N=CC=CC21` (centres undefined): the growth was 21.9% (inactive) and 15.8% (inactive).

Consider `COc1ccc2c(=O)cc(-c3ccccc3)[nH]c2c1`, for which the growth is 24.6% (inactive).

Consider `COc1cc(Nc2nc3ccccc3nc2NS(=O)(=O)c2ccc(NC(=O)c3ccc(C)c(OC)c3)cc2)cc(OC)c1`, for which the growth is 62.2% (inactive) and -11.6% (active).

As to `COc1cc(-c2nccc3cc4c(cc23)OCO4)cc(OC)c1OC`, the growth is 20% (inactive) and 30.8% (inactive).

Consider `CCN(CC)CCC(CNc1ccnc2cc(Cl)ccc12)c1ccc(OC)cc1` (centres undefined), for which the growth is 55.6% (inactive) and 21.6% (inactive).

Take `CC(=O)Nc1ccc(O)cc1`: the growth is 98% (inactive) and 94.4% (inactive) and 101% (inactive).

`c1ccc2c(CC3=NCCN3)cccc2c1`: the growth was 92.9% (inactive).

As to `Cc1nn(-c2ccc(Cl)cc2)c2ncnc(N/N=C/c3ccccc3O)c12`, the growth is 13.5% (inactive) and 5.47% (active).

Regarding `CCN(CC)C(=S)SSC(=S)N(CC)CC`, the growth is 76.4% (inactive) and 87.5% (inactive).

Take `Nc1nc(SC/C=C/CCl)c2[nH]cnc2n1`: the growth is 105% (inactive) and 112% (inactive).

As to `c1ccc(NCc2ccc3c(c2)OCO3)cc1`, the growth is 96.8% (inactive) and 101% (inactive).

For `CN(Cc1ccccc1)Cc1ccccc1`, the growth was 93.9% (inactive).

In the case of `O=[N+]([O-])c1ccc(N/N=C\c2cc(Br)ccc2O)nc1`, the growth is 0.337% (active) and 2.29% (active).

As for `O=C(Nc1ccc(Br)cc1)c1cc(Br)ccc1O`, the growth is 5.39% (active) and 10.4% (inactive).

Consider `O=C(O)C1C2C=CC(C2)C1C(=O)O` (centres undefined), for which the growth is 98.2% (inactive) and 7.77% (active) and 98.7% (inactive).

Turning to `COc1cc(C(=O)c2ccc3c(c2)OCO3)cc(OC)c1OC`, the growth was 4.39% (active) and 24.7% (inactive).

Turning to `O=C(CCc1ccc(O)cc1)N/N=C/c1cc(Br)ccc1O`, the growth is 18.7% (inactive).

Regarding `CC(=O)Oc1cc(C(=O)O)cc(OC(C)=O)c1OC(C)=O`, the growth is 99.5% (inactive) and 95.5% (inactive).

As to `Cn1c(=O)c2[nH]c(CCCCCCCCc3nc4ccccc4[nH]3)nc2n(C)c1=O`, the growth was 49.7% (inactive) and 57.9% (inactive).

On to `O=C1c2ccccc2C(=O)N1/N=C/c1ccc2c(c1)OCO2`, for which the growth was 110% (inactive).

Regarding `S=C1SCN(Cc2ccccc2)CN1Cc1ccccc1`, the growth is 76.1% (inactive).

`Cc1ccc(-c2noc(CC(=O)c3ccc([N+](=O)[O-])cc3)n2)cc1`: the growth is 97.1% (inactive).

Consider `CC(=O)C(/C=N/C(N)=O)=C(/C)O`, for which the growth is 97.9% (inactive).

For the compound `COC(=O)c1nc(N)nc(C(=O)OC)c1C(=O)c1ccc(OC)cc1`, the growth is 94.8% (inactive) and 73.6% (inactive).

Consider `Cc1cc(O)c2c(c1)C(=O)c1cc(O)cc(O)c1C2=O`, for which the growth is 72.2% (inactive) and 95.2% (inactive).

For the compound `C#CCN(C)Cc1ccccc1`, the growth is 99% (inactive) and 69.1% (inactive).

As to `CCN(CC)CCCC(C)Nc1ccnc2cc(Oc3ccccc3)ccc12` (centres undefined), the growth is 68.8% (inactive).

For `COc1ccccc1NC(=O)OCC#CCOC(=O)Nc1ccccc1OC`, the growth is 94.3% (inactive) and 88.6% (inactive).

`Cc1cc(O)c(C(C)C)cc1S(=O)(=O)O` (tested in a mixture with another compound): the growth is 67.7% (inactive) and 12.1% (inactive) and 74.4% (inactive).

For `Oc1c(CN2CCCCC2)ccc2cccnc12`, the growth was 2.08% (active).

For `NS(=O)(=O)c1cc2c(cc1Cl)NC(C(Cl)Cl)NS2(=O)=O` (centres undefined), the growth was 98.8% (inactive) and 95.4% (inactive).

Regarding `COc1cc2nc(N3CCN(C(=O)C4COc5ccccc5O4)CC3)nc(N)c2cc1OC` (centres undefined), the growth was 103% (inactive) and 82.2% (inactive) and 87.4% (inactive).

The next assay deals with A498 renal. Described as above. The settings on record: 10 µM unless noted.
For the compound `O=C(O)C1(C(=O)O)CCC1.[NH2-].[NH2-].[Pt+2]`, the growth is 111% (inactive) and 98.4% (inactive).

In the case of `CC1(C)[C@@H](OC(=O)CCC(=O)O)CC[C@]2(C)[C@H]3C(=O)C=C4[C@@H]5C[C@@](C)(C(=O)O)CC[C@]5(C)CC[C@@]4(C)[C@]3(C)CC[C@@H]12`, the growth was 112% (inactive) and -65.7% (active).

Consider `O=C1C2=C(C(=O)c3ccccc31)C(O)(S(=O)(=O)O)C(O)(S(=O)(=O)O)C1N=CC=CC21` (centres undefined), for which the growth was 82.1% (inactive) and 33.9% (inactive).

As for `COc1cc(Nc2nc3ccccc3nc2NS(=O)(=O)c2ccc(NC(=O)c3ccc(C)c(OC)c3)cc2)cc(OC)c1`, the growth was 18.9% (inactive) and -44.3% (active).

Consider `CC(=O)Nc1ccc(O)cc1`, for which the growth was 100% (inactive) and 102% (inactive) and 94.1% (inactive).

On to `c1ccc2c(CC3=NCCN3)cccc2c1`, for which the growth was 90.3% (inactive) and 81.4% (inactive).

Turning to `Cc1nn(-c2ccc(Cl)cc2)c2ncnc(N/N=C/c3ccccc3O)c12`, the growth is 78.5% (inactive) and 69.6% (inactive).

Regarding `CC1CCCC(=O)O1` (centres undefined), the growth is 110% (inactive) and 97.8% (inactive).

Consider `CN(Cc1ccccc1)Cc1ccccc1`, for which the growth is 114% (inactive).

Regarding `CN(C)c1ccc(C(=C2C=CC(=[N+](C)C)C=C2)c2ccccc2Cl)cc1`, the growth was -64% (active) and -87.1% (active).

Turning to `O=C(Cc1cccc2ccccc12)N/N=C/c1ccc2c(c1)CCC2`, the growth is 72.7% (inactive).

`COc1cc(C(=O)c2ccc3c(c2)OCO3)cc(OC)c1OC`: the growth was 6.18% (active).

Take `O=C1c2ccccc2C(=O)N1/N=C/c1ccc2c(c1)OCO2`: the growth was 81.4% (inactive).

As for `Oc1ccc(/C=C/c2ccccc2)cc1`, the growth is 83.1% (inactive) and 59.4% (inactive).

In the case of `CC(=O)C(/C=N/C(N)=O)=C(/C)O`, the growth was 92.7% (inactive).

In the case of `Cc1cc(O)c2c(c1)C(=O)c1cc(O)cc(O)c1C2=O`, the growth was 82.7% (inactive) and 75.8% (inactive).

In the case of `C#CCN(C)Cc1ccccc1`, the growth was 126% (inactive) and 96.3% (inactive).

As for `CCN(CC)CCCC(C)Nc1ccnc2cc(Oc3ccccc3)ccc12` (centres undefined), the growth is 59.1% (inactive) and 55.4% (inactive).

Consider `NS(=O)(=O)c1cc2c(cc1Cl)NC(C(Cl)Cl)NS2(=O)=O` (centres undefined), for which the growth was 97.6% (inactive) and 96.2% (inactive).

`COc1cc2nc(N3CCN(C(=O)C4COc5ccccc5O4)CC3)nc(N)c2cc1OC` (centres undefined): the growth was 105% (inactive) and 94.2% (inactive) and 101% (inactive).
